The supplement of paper PMC13380429

Test system: Vero E6 infected with SARS-CoV-2
Assay: inhibition of SARS-CoV-2 cytopathic effect; higher = more antiviral protection, active = above 15
Details: 48 h

Measured: inhibition of SARS-CoV-2 cytopathic effect

CC(CC(C(N)=O)(c1ccccc1)c1ccccc1)N(C)C (stereo not given) [aminopentamide]
inactive: 1 nM -1.11% | 8.33 nM -1.56% | 100 nM -1.71% | 833.33 nM 0.24% | 10000 nM -0.57%

CC(=O)OC[C@H](N)C(=O)O [O-acetyl-L-serine]
inactive: 1 nM 0.15% | 8.33 nM 1.11% | 100 nM 1.58% | 833.33 nM 1.65% | 10000 nM -0.72%

COc1cc2ncnc(Oc3cccc(NC(=O)Nc4cc(C(C)(C)C(F)(F)F)on4)c3)c2cc1OC
inactive: 1 nM -0.44% | 8.33 nM 0.69% | 100 nM 2.72% | 833.33 nM -0.98% | 10000 nM -6.45%

NCCCC[C@H](N[C@@H](CCc1ccccc1)C(=O)O)C(=O)N1CCC[C@H]1C(=O)O [lisinopril]
inactive: 1 nM 0.42% | 8.33 nM 0.67% | 100 nM 0.78% | 833.33 nM 0.97% | 10000 nM 1.56%

C=CC(=O)c1ccc2ccccc2c1 [JAK3-inhibitor-V]
inactive: 1 nM -1.46% | 8.33 nM -1.7% | 100 nM -2.73% | 833.33 nM -2.88% | 10000 nM 1.9%

CC(C(=O)O)c1ccc2c(c1)[nH]c1ccc(Cl)cc12 (stereo not given) [carprofen]
inactive: 1 nM 4.44% | 8.33 nM 2.85% | 100 nM -6.45% | 833.33 nM 4.46% | 10000 nM 3.76%

CCCc1cc(=O)[nH]c(=S)[nH]1 [propylthiouracil]
inactive: 1 nM 3.65% | 8.33 nM -8.68% | 100 nM 2.66% | 833.33 nM 2.01% | 10000 nM -1.99%

Cc1ncc([N+](=O)[O-])n1CC(O)CCl (stereo not given) [ornidazole]
inactive: 1 nM -2.81% | 8.33 nM 0.99% | 100 nM 1.14% | 833.33 nM -1.29% | 10000 nM 1.51%

CCN(CCNC(=O)Nc1ccccc1Br)c1cccc(C)c1
inactive: 1 nM -0.09% | 8.33 nM 2.65% | 100 nM -0.41% | 833.33 nM -0.7% | 10000 nM 0.98%

CCC1(C2=NCCN2)Cc2ccccc2O1 (stereo not given) [efaroxan]
inactive: 1 nM -0.76% | 8.33 nM -1.17% | 100 nM -0.66% | 833.33 nM -2.93% | 10000 nM -3.79%

CC1(CN2CCC(n3c(=O)[nH]c4ccccc43)CC2)OCc2ccccc2-n2cccc21 (stereo not given) [zaldaride]
inactive: 1 nM 4.94% | 8.33 nM -0.44% | 100 nM 4.25% | 833.33 nM -2.81% | 10000 nM -4.06%

CNCCC=C1c2ccccc2CCc2ccccc21 [nortriptyline]
inactive: 1 nM 1.29% | 8.33 nM -0.85% | 100 nM 0.56% | 833.33 nM 1.26% | 10000 nM -4.8%

NC[C@H]1O[C@H](O[C@H]2[C@H](O)[C@@H](O[C@H]3O[C@H](CO)[C@@H](O)[C@H](N)[C@H]3O)[C@H](N)C[C@@H]2N)[C@H](N)[C@@H](O)[C@@H]1O [bekanamycin]
inactive: 1 nM -0.6% | 8.33 nM -0.02% | 100 nM -0.32% | 833.33 nM 0% | 10000 nM -1.85%

Cc1cc(C)cc(C(=O)NOCCCCCC(=O)NO)c1
inactive: 1 nM 2.07% | 8.33 nM -0.95% | 100 nM -1.04% | 833.33 nM -9.5% | 10000 nM -23.1%

C[C@@H](NCc1cc(Br)cc2nc(O)c(O)nc12)P(=O)(O)O
inactive: 1 nM -0.47% | 8.33 nM 3.65% | 100 nM -0.39% | 833.33 nM -1.72% | 10000 nM -3.97%

Nc1ncnc2c1ncn2[C@@H]1O[C@H](COP(=O)(O)OP(=O)(O)OP(=O)(O)OP(=O)(O)OC[C@H]2O[C@@H](n3cnc4c(N)ncnc43)[C@H](O)[C@@H]2O)[C@@H](O)[C@H]1O [diadenosine-tetraphosphate]
inactive: 1 nM 1.69% | 8.33 nM 0.56% | 100 nM 0.34% | 833.33 nM 1.06% | 10000 nM -1.97%

NS(=O)(=O)c1ccc2c(c1)C1C=CCC1C(c1ccc(Br)cc1)N2 (stereo not given)
inactive: 1 nM -1.04% | 8.33 nM 1.37% | 100 nM -1.73% | 833.33 nM -1.33% | 10000 nM -0.61%

CN(C)c1ccc2c(c1)Sc1cc(N(C)C)ccc1N2 [leucomethylene-blue]
inactive: 1 nM 2.22% | 8.33 nM 0.11% | 100 nM 0.26% | 833.33 nM 0.69% | 10000 nM -7.13%

COc1cc(C(=O)NCCCCCC(=O)O)cc(OC)c1OC [capobenic-acid]
inactive: 1 nM -6.75% | 8.33 nM -2.2% | 100 nM -0.79% | 833.33 nM -1.85% | 10000 nM 2.8%

NCCCCCC(=O)O [aminocaproic-acid]
inactive: 1 nM -7.62% | 8.33 nM -2.22% | 100 nM 1.68% | 833.33 nM 1.01% | 10000 nM -2.29%
